TEAD-YAP block: TEAD-YAP interaction inhibition; AID 1259422; inhibition, % at 9.12 µM; HEK-TIYL cells, TEAD-Gal4/YAP UAS-luciferase luminescence; 1.4% of 640,000 active; in the data active = inhibition above about 32%;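 note: 0% = median of test compound wells and 100% = reference inhibitor wells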
GPR151 activ: human GPR151 activation; Q8TDV0; PathHunter beta-arrestin GPR151 cells, luminescence; activation, % at 11.2 µM; 1% of 650,000 active; AID 1508602; in the data active = activation above about 4.9%;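 note: 0% = median of compound wells and 100% = cells with positive control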
FBW7 activator: activators of human E3 ligase FBW7; AlphaScreen FBW7–phospho-cyclin E peptide binding, activator screen; AID 1259310; 0.13% of 650,000 active; normalized activity (activation), % at 26.1 µM; Q969H0; in the data active = normalized activity above about 1.9%;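 note: purified mutant Fbw7 with reduced substrate affinity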
MITF inh: inhibitors of human MITF. AID 1259374. inhibition, % at 2.6 µM. 0.91% of 650,000 active. AlphaScreen MITF homodimerization, bead proximity signal; in the data active = inhibition above about 50%;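 note: 0% = vehicle wells with protein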
GPR151 conf act: human GPR151 activation, confirmation screen; 6,700 tested, under 10 active; AID 1508609; shares compounds with GPR151 activ; GPR151 PathHunter beta-arrestin cells, luminescence, 90 min; % of EA-reagent control over plate median; activation, % at 11.2 µM;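 active = mean percent activation across replicates above the confirmation screen cutoff of 4.91%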
GPR119 ag: GPR119 activation, counter-screen for GPR151 activators | AID 1508611 | GPR119 PathHunter beta-arrestin cells, luminescence, 90 min; 0 = compound-well median, 100 = enzyme-acceptor control | 0.3% of 6,700 active | activation, % at 11.2 µM | shares compounds with GPR151 activ;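 active = mean percent activation in the counterscreen above 29.09%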;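 note: counterscreen on off-target GPR119 to flag nonselective hits from the GPR151 activator screen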
Target sequence (Q8TDV5 whole entry, looked up): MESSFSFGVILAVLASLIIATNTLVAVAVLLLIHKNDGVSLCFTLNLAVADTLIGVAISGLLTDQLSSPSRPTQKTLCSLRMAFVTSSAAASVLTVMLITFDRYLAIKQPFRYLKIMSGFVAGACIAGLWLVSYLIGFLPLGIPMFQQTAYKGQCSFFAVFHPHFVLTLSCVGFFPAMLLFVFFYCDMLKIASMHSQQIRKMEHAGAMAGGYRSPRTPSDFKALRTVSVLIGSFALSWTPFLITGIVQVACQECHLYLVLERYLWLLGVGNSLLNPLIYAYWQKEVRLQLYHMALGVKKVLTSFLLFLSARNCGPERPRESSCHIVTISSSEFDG
Active calls of the source: *; . = no result shown; ! = not confirmed by another sample. Hits are enriched below; roughly 3.4% of the tested compounds scored in any of these assays.

SMILES | TEAD-YAP block | GPR151 activ | FBW7 activator | MITF inh | GPR151 conf act | GPR119 ag
CN(C)C(=O)CCc1nc(-c2ccc(Cl)cc2)no1 | -47 | 7.2* | 0 | -6 | -1 | -18
Cc1ccc2[nH]c(=O)c(CN(CC3COCCO3)S(=O)(=O)c3ccc(F)cc3)cc2c1 (stereo unspecified) | -12 | 5.3* | 0 | 11 | -1 | 0
COc1ccc(NC(=O)N2CCCC2)cc1OC | 5 | 1 | 0 | 10 | . | .
Cc1ccc(Nc2cc(C3(C)CCC(=O)O3)cs2)cc1 (stereo unspecified) | -14 | 0 | 0 | 10 | . | .
O=C(O)CCCCCn1c(SCC(=O)c2ccccc2)nc2ccsc2c1=O | 0 | 6.5* | 0 | 23 | 0 | 8
O=C1NC2(CCN(C(=O)C3(c4ccc(Cl)cc4)CC3)CC2)Oc2ccccc21 | -1 | -1 | 0 | -11 | . | .
COCCCn1c(-c2ccc(C(C)(C)C)cc2)n[nH]c1=S | -10 | 12* | 0 | 0 | 0 | -12
CC(C)c1nnc(NC(=O)c2cccc(Cl)c2)s1 | -57 | 0 | 0 | 5 | . | .
COc1ccccc1OCC(=O)Nc1nc(-c2cccs2)c(NC(C)=O)s1 | 11 | 14* | 0 | 3 | 1 | 11
CNC(=O)CSc1nnc(-c2ccccc2)n1-c1ccccc1 | 4 | 1 | 0 | 2 | . | .
O=C(NCCN1CCOCC1)C1CCN(c2ccc(NCc3cccnc3)nn2)CC1 | 9 | 6.1* | 0 | 4 | 0 | 4
CCOC(=O)C(N)CSC1CCCCO1 (stereo unspecified) | -5 | 8.2* | 0 | 35 | 0 | -1
COC(=O)COc1cccc(/C=C2\Oc3cc(OC)ccc3C2=O)c1 | 4 | 4 | 0 | -3 | . | .
Cc1nc2ccccn2c1C(=O)Nc1ccccc1 | -12 | 0 | 0 | 13 | . | .
Nc1nnc(SCC(=O)OCC(=O)Nc2ccc(Br)cc2F)s1 | 19 | 6.2* | 0 | 1 | 0 | -4
CSCCC(NC(C)=O)C(=O)Oc1ccc2c3c(c(=O)oc2c1)CCCC3 (stereo unspecified) | 4 | 5.4*! | 1 | 15 | 0 | -4
CCS(=O)(=O)N1CCN(c2nc3ccccc3o2)CC1 | -14 | 4 | 0 | 4 | . | .
COc1ccc(C(=O)Nc2cccc(-c3nc4ncccc4o3)c2C)cc1OC | 9 | 5.5* | 0 | -1 | 1 | 3
O=C1CC(NC2CCCCC2)C(=O)N1c1cccc2ccccc12 (stereo unspecified) | -1 | -1 | 0 | 32 | . | .
Nc1cccc(C(=O)OCC(=O)NC2CCCc3ccccc32)c1 (stereo unspecified) | 9 | 5.2* | 0 | 4 | -1 | -2
O=C(NN1C(=O)/C(=C\c2ccccn2)SC1=S)c1ccccc1Cl | 5 | 0 | 0 | 15 | . | .
COc1ccc(-c2nnc3ccc(SCc4ccc(F)cc4)nn23)cc1OC | 4 | 4 | 0 | -9 | . | .
C=CCn1c(CNC(=O)c2ccco2)nnc1SCC(=O)Nc1cccc(F)c1 | 2 | 7.3* | 0 | 3 | 1 | 1
O=C(Nc1nc2c(s1)CCCC2)c1ccccc1I | -75 | 2 | 0 | -2 | . | .
O=C(N=C1N=C2C=CC(Cl)=CN2Cc2ccccc21)c1ccco1 | -43 | -7 | 0 | 6 | . | .
SMILES | TEAD-YAP block | GPR151 activ | FBW7 activator | MITF inh | GPR151 conf act | GPR119 ag
O=C(Nc1ccc(Cl)cc1)C1CC(c2ccccc2O)=NO1 (stereo unspecified) | -11 | 5.5* | 0 | -4 | -1 | -17
O=C(NCc1cccnc1)c1ccnc(Nc2cnccn2)c1 | 5 | 6.6* | 1 | 9 | -1 | 3
CC(=O)Nc1ccc(CN2CCN(c3ccccn3)CC2)cc1 | -2 | 0 | 0 | 12 | . | .
FC(F)(F)c1ccc(Cn2cnc3c(NC4CC4)nc(Nc4ccc(C(F)(F)F)cc4)nc32)cc1 | -4 | -1 | 0 | -11 | . | .
Cc1ccc2cc3c(nc2c1C)OCCN(C(=O)c1ccco1)C3 | 6 | 5.7* | 0 | 16 | 0 | -5
Cc1cc2ccccc2cc1Cn1c(-n2ccnc2)nc2c1c(=O)n(C)c(=O)n2C | 6 | 1 | 0 | 2 | . | .
O=C(NC1CCCC1)c1cnc(N2CCCC2)nc1 | -6 | 0 | 0 | -2 | . | .
O=C(Nc1c2c(nn1-c1ccc([N+](=O)[O-])cc1)CSC2)c1ccc(Br)o1 | 14 | 5.2* | 0 | 8 | -1 | -4
CC(=O)COC(=O)C1CCN(S(=O)(=O)c2ccc3ccccc3c2)CC1 | 1 | -1 | 0 | 10 | . | .
Cc1cc2c(cc1Br)NC(=O)C21NN=C(c2ccccc2)S1 (stereo unspecified) | -43 | 0 | 0 | 2 | . | .
CCCN(CCC)S(=O)(=O)c1ccc(NC(=O)CCc2ccccc2)cc1 | 11 | 7.6* | 0 | -3 | 0 | -7
CCOC(=O)c1cccc(Nc2c(-c3ccc(C)c(C)c3)c(=O)c2=O)c1 | -4 | 12* | 0 | 2 | 1 | -2
COCCCN(C(=S)Nc1cccc(Cl)c1)C(C)c1ccncc1 (stereo unspecified) | -5 | 5.9* | 0 | -5 | -1 | 5
COc1cc([N+](=O)[O-])ccc1NC(=S)N1CCN(c2ccc(C(C)=O)cc2)CC1 | 0 | 7.3* | 0 | -6 | 0 | -7
COc1ccccc1N/N=C(\C)c1ccc([N+](=O)[O-])o1 | 21 | 5.7* | 0 | 5 | 1 | 5
Cc1cnc(N2CCOCC2)nc1Nc1ccc(Oc2ccccc2)cc1 | -17 | 6.6* | 0 | -3 | -1 | -1
N#Cc1ccc(/C=N/NC(=O)CCc2ccccc2)cc1 | 7 | 6.0* | 0 | 5 | 0 | 7
COc1ccc(OC)c(C(=O)COC(=O)c2cc(C)oc2C)c1 | -8 | 13* | 0 | -3 | 1 | 11
COc1ccc(S(=O)(=O)N2CCCN(Cc3ccccc3)CC2)cc1 | 4 | -1 | 0 | 17 | . | .
O=C(CSc1ccc2nnc(-c3cccs3)n2n1)NCc1ccccc1 | -2 | 0 | 0 | 10 | . | .
COc1ccccc1C(NC(C)=O)c1cc(Cl)c2cccnc2c1O (stereo unspecified) | 3 | 0 | 0 | 3 | . | .
CCOc1ccc(C(=O)NCCCCCC(=O)O)cc1 | 20 | -1 | 0 | 12 | . | .
COc1ccc(Cl)cc1C(=O)n1nc(C)cc1C | -5 | 9.6* | 0 | 27 | 0 | 0
O=C1C(=O)N(Cc2cccc3ccccc23)c2ccc(Br)cc21 | 25 | -1 | 0 | 42 | . | .
COC(=O)COc1cccc2c(=O)n(CC(=O)Nc3cccc(C(F)(F)F)c3)ccc12 | 2 | 0 | 0 | -1 | . | .
Cc1ccc(O)c(N/C=C/C(=O)c2ccc(F)cc2)c1 | -57 | -1 | 0 | 13 | . | .

Screens as filed in PubChem.
